In the library only some 7.9% were active in any assay of this set; here they are far more common.
FMDV inh = antivirals against foot and mouth disease virus | FMDV antiviral cell-based qHTS | Potency, µM (doses to about 57.9 µM), most hits filed as inhibitors | 410,000 compounds, 1.2% hits | AID 1159524; calls by dose curve; tested in HEK293T cells; also: read-out not given here; nearly all actives have a fitted effect of over 45% in size
HCMV antiviral = blocks human cytomegalovirus replication. activity change, negative = inhibition, % at 57.5 µM. HFF cells, HCMV-luciferase reporter, 72 h; active compounds read low. 410,000 compounds, 4.5% hits; in the data active = activity change below about -60%; inconclusive = no clear call, values can overlap the other calls; inactive = above about -39%
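Cell-based, HFFs, 1000 cells/well, 16 h 37C; cpds in DMSO + HCMV-luc, MOI 1 PFU/cell; 72 h 37C; OneGlo luminescence after 5 min RT; norm. to buffer vs Salinomycin 10uM.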
Lassa entry inh = blocks Lassa virus binding to or entry into cells | 300,000 compounds, 1.2% hits | Lassa virus pseudotype entry inhibition, cell reporter | AID 540256 | Potency, µM (highest dose often 37.9 µM), hits mostly inhibitors; calls by dose curve; tested in HEK293 cells; also: nearly all actives have a fitted effect of over 50% in size
HCV inhibitor = HCV inhibition. Huh7.5.1 HCVcc-Cre infection, luciferase reporter, 44 h. Potency, µM (titrated, usually from 41.8 µM), most hits filed as inhibitors. 340,000 compounds, 3.4% hits; active = well fitted inhibition curve with a large enough effect; inconclusive = small, poorly fitted or top-dose-only effect, or another doubt; inactive = no such curve, though single readings can be large or run the other way
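Antiviral activity was scored by luciferase reporter output from cells infected with HCVcc-Cre (~0.5 moi) in presence of compound, 44 h infection period, cells seeded 1,000/well 4 h prior.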
Marburg entry inh = blocks Marburg virus binding to or entry into cells. Potency, µM (highest dose often 37.8 µM), actives largely listed as inhibitors. 300,000 compounds, 1.8% hits. Marburg virus pseudotyped entry inhibition, cell reporter; calls by dose curve; tested in HEK293 cells
Large screens that a line does not name were inactive; ! = not active in a repeat.

O=C(CSc1nc2ccccc2c(=O)n1CCCN1CCOCC1)Nc1cccc(S(=O)(=O)N2CCCCCC2)c1	HCMV antiviral inconclusive, Lassa entry inh inconclusive, HCV inhibitor 13µM, Marburg entry inh inconclusive
Cc1ccc2c(c1)nc(SCC(O)c1ccc(Br)cc1)n2C (stereo not drawn)	HCMV antiviral inconclusive (no result: HCV inhibitor)
Cc1c(-c2nsc(NC(=O)c3ccccc3)n2)nnn1-c1ccc(C(F)(F)F)c(Cl)c1	Marburg entry inh inconclusive (no result: HCV inhibitor)
CN(C)c1ccc(/C=C2/C(=N\O)C3CCN2CC3)cc1	HCMV antiviral -98.2
C[C@]12CCCC3=CC(=O)C=C[C@@]31Oc1ccccc1C(=O)C2	none (no result: FMDV inh, Lassa entry inh, HCV inhibitor, Marburg entry inh)
O=C(CSc1nc2ccccc2c(=O)n1CCCN1CCOCC1)Nc1ccc(F)c(Cl)c1	FMDV inh inconclusive, HCV inhibitor 1.8µM (no result: Lassa entry inh, Marburg entry inh)
Cc1ccc(-n2ncc(C(=O)NCCCN3CCc4ccccc4C3)c2C2CCN(C(=O)OC(C)(C)C)CC2)c(C)c1	HCMV antiviral inconclusive, Lassa entry inh inconclusive (no result: HCV inhibitor, Marburg entry inh)
Fc1ccccc1N1CCN(c2ncnc3[nH]ncc23)CC1	FMDV inh inconclusive, HCMV antiviral inconclusive, Lassa entry inh 10µM, HCV inhibitor 16µM, Marburg entry inh 5µM
COc1ccccc1Cn1c(=O)c2ccccc2n2c(Sc3ncnc4sccc34)nnc12	FMDV inh inconclusive, HCMV antiviral inconclusive, Lassa entry inh inconclusive, HCV inhibitor 10µM, Marburg entry inh inconclusive
CCc1nnc2c3ccccc3nc(Nc3cc(C)cc(C)c3)n12	Marburg entry inh inconclusive (no result: HCV inhibitor)
Cc1ccc(S(=O)(=O)NCC(=O)N(c2ccccc2)C(C(=O)NCc2ccccc2)c2ccco2)cc1 (stereo not drawn)	HCMV antiviral -86, Lassa entry inh inconclusive, Marburg entry inh 20µM
COC(=O)c1ccc(Nc2cc(C)nc3ccc(C)cc23)cc1	Lassa entry inh inconclusive, HCV inhibitor 10µM, Marburg entry inh 12.6µM
COCCNC(=O)CSc1nc2cc3c(cc2c(=O)n1CCCC(=O)NCc1ccc(OC)cc1)OCO3	HCMV antiviral -62!, Lassa entry inh inconclusive
CC(=O)O[C@@H]1CC2C(C)(C)C(=O)C=C[C@]2(C)C2CC[C@]3(C)C(=CC[C@H]3C3CO[C@@H](C(C)(C)O)[C@H](O)C3)[C@@]21C (stereo partly drawn)	none (no result: HCMV antiviral, Lassa entry inh, HCV inhibitor, Marburg entry inh)
COc1ccc(C(=O)NC(=S)Nc2cccc(S(=O)(=O)N3CCOCC3)c2)cc1	Lassa entry inh inconclusive, HCV inhibitor 14µM
CCc1nn(-c2ccccc2)c(=S)c2ccccc12	HCMV antiviral -63.1, HCV inhibitor inconclusive
Cc1ccc(NC(=O)c2c(C)oc3c2C2=NCCN2C=N3)cc1F	none (no result: HCV inhibitor, Marburg entry inh)
Cc1ccc2nsnc2c1-n1c(C)nc2ccccc2c1=O	HCV inhibitor inconclusive
CC1(C)CC2CC(C)(CN2S(=O)(=O)c2ccc(C(=O)Nc3cccc(S(=O)(=O)N4CCOCC4)c3)cc2)C1 (stereo not drawn)	FMDV inh inconclusive, HCMV antiviral -92, Lassa entry inh inconclusive, HCV inhibitor 11µM, Marburg entry inh 5.2µM
O=C(NCC(=O)N1CCN(Cc2ccccc2)CC1)c1ccc(Br)cc1	HCV inhibitor inconclusive, Marburg entry inh inconclusive
Cc1ccc(-n2c(=O)c3c(c4cc(C)ccc4n3C)n(CC(=O)Nc3cc(C)cc(C)c3)c2=O)cc1	none (no result: HCV inhibitor, Marburg entry inh)
Cc1c(CN2CCOc3ccc(C(C)(O)COc4ccccc4)cc3C2)cnn1C (stereo not drawn)	none (no result: HCMV antiviral, Lassa entry inh, HCV inhibitor, Marburg entry inh)
O=c1c(CCc2ccccc2)nc2cnc(N3CCNCC3)nc2n1CCc1ccccc1	none (no result: HCMV antiviral, Lassa entry inh, HCV inhibitor, Marburg entry inh)
Cc1ccc2nc(C)cc(Nc3ccc([N+](=O)[O-])cc3)c2c1	HCMV antiviral inconclusive, Lassa entry inh inconclusive, HCV inhibitor 3.55µM, Marburg entry inh inconclusive
Cc1cc(SCC(=O)Nc2cccc(S(=O)(=O)N3CCOCC3)c2)nc2ccccc12	HCV inhibitor 13µM (no result: Lassa entry inh, Marburg entry inh)
c1ccc2sc(-c3cc4c(c(OC5CCOC5)c3)OCCN(Cc3cccn3-c3nccs3)C4)nc2c1 (stereo not drawn)	none (no result: HCMV antiviral, Lassa entry inh, HCV inhibitor, Marburg entry inh)
COc1ccc(CCNC(=O)C2CCN(C(=O)NC3CCCCC3)CC2)cc1	none
COc1cc2oc3ccccc3c2cc1N(CC(=O)N1CCCCC1)S(=O)(=O)c1ccc(C)cc1	Lassa entry inh inconclusive, HCV inhibitor inconclusive, Marburg entry inh 14µM
CC(=O)c1ccc(Nc2cc(C)nc3c(C)cccc23)cc1	none (no result: Lassa entry inh, Marburg entry inh)
COc1ccc(-c2[nH]ncc2-c2ccc3c(c2)OCCO3)c(O)c1	FMDV inh inconclusive, HCMV antiviral -82, Lassa entry inh inconclusive, HCV inhibitor inconclusive
CCCCN(C(=O)Cc1ccc([N+](=O)[O-])cc1)C(C(=O)Nc1c(C)cccc1C)C(=O)c1ccc(OC)cc1 (stereo not drawn)	none (no result: FMDV inh, Lassa entry inh, HCV inhibitor, Marburg entry inh)
CCCc1cc(-c2[nH]ncc2-c2ccc3c(c2)OCCCO3)c(O)cc1OC	HCV inhibitor inconclusive (no result: FMDV inh, Lassa entry inh)
CSc1nc2c(c(=O)[nH]c(=O)n2C)n1Cc1ccc(Cl)cc1	HCV inhibitor 25µM
Cc1ccc(S(=O)(=O)N2CCC(=O)N(CCOC(=O)Nc3cccc(Cl)c3)CC2)cc1	HCMV antiviral -64.3, HCV inhibitor inconclusive
Cc1ccc(C)c(CSc2nnc3[nH]c(=O)cc(-c4ccccc4)n23)c1	FMDV inh inconclusive, HCMV antiviral inconclusive (no result: HCV inhibitor, Marburg entry inh)
Cc1cccc(C)c1-n1c(=O)c2nc3ccccc3nc2c2ccccc21	HCMV antiviral -96 (no result: FMDV inh, Lassa entry inh, HCV inhibitor, Marburg entry inh)
COc1cccc(-c2nc(NC(C)(C)C)c3ccccc3n2)c1O	FMDV inh 25µM, Lassa entry inh inconclusive, HCV inhibitor inconclusive
CC1(C(=O)Nc2ccc3c(c2)OCCO3)CSCC(=O)N1C1CC1 (stereo not drawn)	none (no result: Lassa entry inh, HCV inhibitor, Marburg entry inh)
CCCN(CCC)C(=O)Cn1c(=O)n(-c2cccc(OC)c2)c(=O)c2c(C)c(C(=O)N(C)C)sc21	none (no result: HCV inhibitor, Marburg entry inh)
CC(C)COC(=O)c1ccccc1C(=O)OCC(C)C	none (no result: Lassa entry inh, Marburg entry inh)
COc1ccccc1C(=O)NC(=S)Nc1ccc(N2CCN(C(=O)c3ccco3)CC2)cc1	FMDV inh inconclusive, HCV inhibitor 32µM (no result: Lassa entry inh, Marburg entry inh)
CCc1ccccc1NC(=O)CN1CCN(C(=O)CNC(=O)c2ccc(-c3ccccc3)cc2)CC1	FMDV inh inconclusive, HCV inhibitor 11µM (no result: Lassa entry inh, Marburg entry inh)
FC(F)(F)c1cccc(-c2nnc(-c3ccccc3)c(N3CCOCC3)n2)c1	HCV inhibitor 10µM
O=C(Nc1cccc(C(=O)NC2CC2)c1)c1ccc(Cl)c(S(=O)(=O)N2CCOCC2)c1	FMDV inh inconclusive, HCV inhibitor inconclusive (no result: Lassa entry inh, Marburg entry inh)
COc1ccc(-c2cn[nH]c2-c2ccc(OCc3ccc([N+](=O)[O-])cc3)cc2O)cc1	HCMV antiviral -93, Lassa entry inh inconclusive, HCV inhibitor inconclusive
CN(C)c1ccc(/C=N/O)cc1	none
COc1ccc(CN(C(=O)CSc2nnc(-c3ccc(F)cc3)o2)c2ccc(F)cc2)cc1	Lassa entry inh inconclusive, HCV inhibitor inconclusive
CC(C)(C(=O)Nc1ccccc1)n1cc(NC(=O)c2ccc3ccccc3n2)cn1	none (no result: FMDV inh, Lassa entry inh, HCV inhibitor, Marburg entry inh)
COC(=O)C1CCN(Cc2ccc3c(c2)CN(C(=O)c2ccc(-n4cnnn4)cc2)CCO3)CC1	none (no result: HCMV antiviral, Lassa entry inh, HCV inhibitor, Marburg entry inh)
CN(Cc1cn(C)nc1-c1ccc(Oc2ccccc2)cc1)Cc1cnc2ccccn12	FMDV inh 11.2µM, HCV inhibitor inconclusive (no result: Lassa entry inh, Marburg entry inh)
Cc1ccc(NC(=O)CSc2nc3ccccc3c(=O)n2CCCN2CCCCC2)cc1Cl	HCMV antiviral -97, Lassa entry inh inconclusive, HCV inhibitor 2µM, Marburg entry inh inconclusive
COc1ccc(NC(=O)CSc2ccccn2)cc1OC	none
Cc1cccc(N2CCN(C(=O)CNC(=O)c3cccc([N+](=O)[O-])c3)CC2)c1C	FMDV inh inconclusive, HCMV antiviral -64, HCV inhibitor 11µM, Marburg entry inh inconclusive
COc1ccc(Nc2cc(C)nc3ccccc23)cc1	HCMV antiviral inconclusive, HCV inhibitor inconclusive, Marburg entry inh inconclusive

Screening results: PubChem BioAssay, National Center for Advancing Translational Sciences (NCATS)
